PubChem BioAssay (NCI)
About 83,000 compounds went through this panel and 20% of them were active in at least one assay; those are over-represented in the sample as a whole.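 Single-dose data. Exposure time 48 hours. Values below 10 considered active.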 Unmarked numbers belong to inactive results. Calls of active or inactive are those of the source.

System: MDA-MB-468 breast
Assay: NCI-60 one-dose screen, 48 h (100 = growth as untreated, 0 = no growth, -100 = all killed)
Settings: 10 µM unless noted

Structure (SMILES)	growth
OC1CCN(CCCOc2c3ccc(Cl)cc3nc3c2oc2ccccc23)CC1	-43.9% (active)
Cc1ccc(N=Nc2ccccc2)cc1	95.2%
COc1ccc(/C=N/Nc2cc(=O)[nH]c3ccc(C)cc23)cc1	101%
COc1ccccc1C(=O)NC(=S)Nc1ccc(-c2nc3ccccc3[nH]2)cc1	75.1%
Cc1cccc(NC(=O)N/C(N)=N/c2nc3ccccc3s2)c1	17.8%
Fc1ccc(-c2cnc3nonc3n2)c(F)c1	73.3%
O=C(CN1CCOCC1)Nc1ccc2ncnc(Nc3ccc(Oc4cccc(F)c4)c(Cl)c3)c2c1	-17.1% (active)
C=CCNC(=O)Cc1c(-c2ccc(OC)cc2)oc2c(OC)c3c(c(OC)c12)OCO3	94.9%
COc1cccc(-c2nc3sccn3c2-c2ccnc(NCCNS(=O)(=O)c3cccc(Cl)c3)c2)c1	42.4%
Clc1ccc2c(c1)C(N1CCNCC1)=Nc1ccccc1O2	-48.3% (active)
CCN(CC)CCOc1ccccc1C	118%
Clc1ccc2c(NCCCn3cnc4c(N5CCCC5)nc(Cl)nc43)ccnc2c1	107%
Cc1ccc(C(=O)c2ccc(C)cc2)cc1	91%
Cc1ccc(NC(=S)N/C=C(\c2ccccc2)S(=O)Cc2ccccc2)c(C)c1 (stereo not given)	100%
[Cu+].[NH-][C@H]1C[N-]C(=O)[C@H]([C@H]2CCN=C(N)N2)[N-]C(=O)/C(=C\NC(N)=O)[N-]C(=O)[C@H](CNC(=O)C[C@@H](N)CCCN)[N-]C(=O)[C@H](CO)[N-]C1=O	96.2%
COc1ccc(/C=C2\COc3ccc(O)cc3C2=O)c(OC)c1	-1.02% (active)
C/C(=C(/c1ccc(O)cc1)c1ccc(OCCN(C)C)cc1)c1ccccc1	58.4%
Nc1ccc(-c2nnc(SCc3ccc(O)c4ncccc34)n2-c2ccccc2)cc1	9.01% (active)
CCOC(=O)n1cc(-c2nonc2-c2cn(C(=O)OCC)c3ccc(Br)cc23)c2ccccc21	85.9%
COc1ccc(C(=O)c2cc(OC)c(OC)c(OC)c2)cc1/C=C/C(=O)c1ccc2c(c1)OCO2	9.38% (active)

Structure (SMILES)	growth
CCc1ccc(NC(=O)N[C@@H](Cc2cccc(F)c2)C(=O)N[C@@H]2C(=O)N3CCC[C@H]3C(=O)N3CCCC[C@H]3C(=O)N[C@@H](CO)C(=O)N3C[C@H](C)C[C@H]3C(=O)O[C@H]2C)c(F)c1	-7.85% (active)
CCOC(=O)c1ccc2nc(-c3c(C)nn(-c4ccccc4)c3N3CCOCC3)[nH]c2c1	105%
OCC1OC(n2cnc3c(N/N=C\c4ccccn4)ncnc32)C(O)C1O (stereo not given)	-24% (active)
C[C@@H](C[C@H](CCO)c1ccccc1)c1ccc2ccccc2c1	-54.1% (active)
CCCCCCCCCCCCCCCCSC(=NCC)NCC	-37.3% (active)
O=C(N=c1n(-c2ccccc2)nc2n1CCN2C1=NCCN1C(=O)c1ccc(Cl)cc1)c1ccc(Cl)cc1	73.6%
O=C(O)/C=C\C(=O)Nc1ccc2c(c1)Cc1cc(F)ccc1-2	109%
Cc1cccc(C[C@H](NC(=O)Nc2ccc(Cl)cc2F)C(=O)N[C@@H]2C(=O)N3C[C@H](OC(=O)CCN(C)C)C[C@H]3C(=O)N3CCCC[C@H]3C(=O)N[C@@H](C)C(=O)N3C[C@H](C)C[C@H]3C(=O)O[C@H]2C)c1	9.39% (active)
Cc1c2cnccc2c(C)c2c1c1cc(C#N)ccc1n2C	-46.9% (active)
Clc1ccc(-c2cn(-c3ccccc3)c(-c3ccccc3)n2)c(Cl)c1	-61.3% (active)
COC(=O)[C@@H](Cc1c[nH]c2ccccc12)NC(=O)/C=C/c1ccccc1	19.6%
CCOC(=O)c1c(C)nc2c(c1N)CC(=O)N2Cc1ccc(F)cc1	91%
Cn1ccnc1C(=O)/C=C/c1ccc(CNC(=O)c2ccc(F)cc2)cc1	-29.1% (active)
Cn1cc(-c2noc(-c3cn(C)c4ncc(Br)cc34)n2)c2cc(Cl)ccc21	82.3%
Cc1ccc(-c2cn3cc([N+](=O)[O-])ccc3n2)cc1	56.3%
O=C(CSc1nnc(-c2cccs2)n1-c1ccccc1)Nc1ccc(F)cc1	88.7%
COc1ccc(C/C(C)=C(\c2ccc(Cl)cc2)c2ccc(OCCN3CCCC3)cc2)cc1	70%
CN1CCN(Cc2ccc(NC(=O)c3cncc(C#Cc4cnc5ccc(N6CCSCC6)nn45)c3)cc2C(F)(F)F)CC1	-74.2% (active)
CC1(C)CCC(=NNC(N)=S)CC1	103%
CCOC(=O)Cn1c(=O)c2sc3ncccc3c2n2nnc(-c3ccccc3)c12	119%
